Results from PubChem BioAssay (NCATS).
Results filed as inconclusive are left out. Where a call stands in place of a potency, no number is given. A number with no mark means an inactive call. Activity calls are given as the source filed them. Calls follow the shape of the dose curve; as a rule, active = well fitted cell-killing curve with a large enough effect; inconclusive = small, poorly fitted or top-dose-only effect, or effect the other way; inactive = no such curve, though single readings can be large or run the other way.

Tests used:
[1] = Viability qHTS for spleen associated tyrosine kinase inhibitor (SYKi) naive MV4-11 cells (AID 1963823); also: nearly all actives have a fitted effect of over 40% in size
Method in brief: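 SYK inhibitor-naive MV4-11 cells, 500 per well, exposed to compounds for 72 hr at 37 C, 5% CO2. Viability read as CellTiter-Glo luminescence after 10 min at room temperature.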

[2] = Viability qHTS for spleen associated tyrosine kinase inhibitor (SYKi) drug resistant MV4-11 cells (AID 1963824); also: nearly all actives have a fitted effect of over 35% in size
Method in brief: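 CellTiter-Glo luminescence, read 10 min after reagent addition, reports viability after a 72 hr compound exposure. Cells are an MV4-11 line made resistant to SYK inhibition, seeded at 500 per well onto compound-containing plates.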
Potency is read from the fitted curve at half-maximal effect.

Row | Structure (SMILES) | Potency [1] | Potency [2] | viability (% of control) [1] | viability, % of control [2]
1 | C=C1C(=O)O[C@@H]2C[C@@]3(C)CCC[C@H](C)C3=C[C@H]12 | 13 µM (active) | 7.31 µM (active) | – | –
2 | COc1cc2occc2c(O[C@@H]2O[C@H](CO)[C@@H](O)[C@H](O)[C@H]2O)c1CCC(=O)O | inactive | inactive | – | –
3 | CCCN(CCC)C(=O)C1=Cc2ccc(-c3ccc(C(=O)N4CCCC4)cc3)cc2N=C(N)C1 | 8.33 µM (active) | 4.17 µM (active) | – | –
4 | Cc1oc2nc3c(c(NC(=O)CN4CCCC4=O)c2c1C)CCCC3 | inactive | inactive | – | –
5 | Cc1nc(N2CCN(C(=O)c3ccco3)CC2)c2c3c(sc2n1)CCCC3 | 9.2 µM (active) | 14.6 µM (active) | – | –
6 | CC1=C(C)C(=O)C(CCCCC#CCCCC#CCO)=C(C)C1=O | 11.9 µM (active) | 13.3 µM (active) | – | –
7 | CCn1c(=O)c(-c2ccc(-c3cncc(C)n3)cc2Cl)cc2cnc(NCCC3CCN(C)CC3)nc21 | 1.18 µM (active) | 2.09 µM (active) | – | –
8 | CC1(C)C=Cc2c(ccc3c2N=C2C(C)(C)[C@@H]4C[C@]56CCCN5C(=O)[C@@]4(C[C@]23O)NC6=O)O1 | inactive | inactive | – | –
9 | C=C1C(=O)OC2/C=C(\C)CC/C=C(\C=O)C(OC)C(OC(=O)C(C)CC)C12 (centres undefined) | 3.21 µM (active) | 2.02 µM (active) | – | –
10 | CC(/C=C/C1(O)C(C)CC(O)CC1(C)C)OC1OC(CO)C(O)C(O)C1O (centres undefined) | inactive | inactive | – | –
11 | COC(=O)C1=CO[C@@H](O[C@@H]2O[C@H](CO)[C@@H](O)[C@H](O)[C@H]2O)[C@@H]2[C@@H](C(=O)O)CC[C@H]12 | inactive | inactive | – | –
12 | CCCCCOc1ccc(-c2cc(-c3ccc(C(=O)N[C@H]4C[C@@H](O)[C@@H](O)NC(=O)C5[C@@H](O)[C@@H](C)CN5C(=O)C([C@H](O)CC(N)=O)NC(=O)C([C@H](O)[C@@H](O)c5ccc(O)c(OS(=O)(=O)O)c5)NC(=O)C5C[C@@H](O)CN5C(=O)C([C@@H](C)O)NC4=O)cc3)no2)cc1 (some centres undefined) | inactive | inactive | – | –
13 | C[C@@H]1COCCN1c1cc(C2(S(C)(=O)=O)CC2)nc(-c2cccc3[nH]ccc23)n1 | 0.58 µM (active) | 0.366 µM (active) | – | –
14 | C/C1=C\CC[C@H](C)CCO[C@@H]2O[C@H](CO[C@@H]3OC[C@](O)(COC1=O)[C@H]3O)[C@@H](O)[C@H](O)[C@H]2O | inactive | inactive | – | –
15 | CN1CCCN(C(c2ccccc2)c2ccc(Cl)cc2)CC1 (centres undefined) | 21.1 µM (active) | 16.8 µM (active) | – | –
16 | N#Cc1cnc2c(Cl)cc(NCc3cn(CCN4CCCCCC4)nn3)cc2c1Nc1ccc(F)c(Cl)c1 | 9.2 µM (active) | 13 µM (active) | – | –
17 | C/C=C/C1OC2=C(C(=O)OC2(C)O)C(O)C1O (centres undefined) | inactive | inactive | – | –
18 | C/C=C/C(O)C1OC(=O)CC1Nc1ccc(C(=O)O)cc1 (centres undefined) | inactive | inactive | – | –
19 | Cc1cn(-c2cc(NC(=O)c3ccc(C)c(Nc4nccc(-c5cnccn5)n4)c3)cc(C(F)(F)F)c2)cn1 | inactive | inactive | – | –
20 | CC1C(O)C(O)C2C(C(=O)OCCc3ccc(O)cc3)=COC(O[C@@H]3O[C@H](CO)[C@@H](O)[C@H](O)[C@H]3O)C12 (some centres undefined) | inactive | inactive | – | –
21 | C=C1CCC2C(C)(C(=O)OC)CCCC2(C)C1CCC(C)CC(=O)O (centres undefined) | inactive | inactive | – | –
22 | CC(=O)Oc1ccc(C2(c3ccc(OC(C)=O)cc3)Oc3ccccc3NC2=O)cc1 | 5.8 µM (active) | 2.99 µM (active) | – | –
23 | COC(=O)/C=C/c1ccc(O[C@@H]2O[C@H](CO)[C@@H](O)[C@H](O)[C@H]2O)cc1 | inactive | inactive | – | –
24 | O=C(O)c1ccnc(-c2cc(C(=O)NCCc3ccccc3)ccn2)c1 | inactive | inactive | – | –

Row | Structure (SMILES) | Potency [1] | Potency [2] | viability (% of control) [1] | viability, % of control [2]
25 | C[C@@]12CC3(S(=O)(=O)O)OC(O1)[C@]1(COC(=O)c4ccccc4)[C@H]3C[C@]21O[C@@H]1O[C@H](CO)[C@@H](O)[C@H](O)[C@H]1O | inactive | inactive | – | –
26 | O=C(NC(NC(=S)Nc1ccc(F)c([N+](=O)[O-])c1)C(Cl)(Cl)Cl)C(c1ccccc1)c1ccccc1 (centres undefined) | 3.26 µM (active) | 3.26 µM (active) | – | –
27 | CC1(C)CC2C=C(C(=O)O)C3COC(=O)C(O)(CO)C23C1 (centres undefined) | inactive | inactive | – | –
28 | C=CCc1ccc(O[C@@H]2O[C@H](CO[C@@H]3O[C@H](CO)[C@@H](O)[C@H](O)[C@H]3O)[C@@H](O)[C@H](O)[C@H]2O)c(O)c1 | inactive | inactive | – | –
29 | C/C=C(/C=C(C)/C=C/C=C/C=C(\C)C(=O)C12OC1C(O)(CCO)NC2=O)C(=O)OC (centres undefined) | 8.93 µM (active) | 11.2 µM (active) | – | –
30 | COc1cc(CCO)ccc1O[C@@H]1O[C@H](CO)[C@@H](O)[C@H](O)[C@H]1O | inactive | inactive | – | –
31 | C[C@@H]1O[C@@H](O[C@H]2[C@@H]3C=CO[C@@H](O[C@@H]4O[C@H](CO)[C@@H](O)[C@H](O)[C@H]4O)[C@@H]3[C@@]3(CO)O[C@@H]23)[C@H](O)[C@H](OC(=O)/C=C/c2ccc(O)c(O)c2)[C@H]1O | inactive | inactive | – | –
32 | CC1(C)C(=O)CCC2(C)C1C(O)C=C1COC(=O)C12O (centres undefined) | inactive | inactive | – | –
33 | COC(=O)c1cc(OC)c(O[C@@H]2O[C@@H](C)[C@H](O)[C@@H](O)[C@H]2O)c(OC)c1 | inactive | inactive | – | –
34 | CC(=O)N1CCN(C(=O)Cc2ccc(Nc3ncc(F)c(Nc4ccc(C(=O)Nc5ccccc5Cl)cc4)n3)cc2)CC1 | 0.517 µM (active) | 0.517 µM (active) | – | –
35 | N#CCC(C1CCCC1)n1cc(-c2ncnc3[nH]ccc23)cn1 (centres undefined) | 10.3 µM (active) | 10.3 µM (active) | – | –
36 | Oc1cc(CNC(=S)/C=C/c2cc(O)c(O)c(Br)c2)cc(O)c1O | 1.84 µM (active) | 1.84 µM (active) | – | –
37 | CO[C@H]1[C@@H](O)[C@H](O[C@H]2CC[C@@]3(C)C(CCC4C3CC[C@]35COC6(COC(=O)C6)C3CCC45O)C2)O[C@@H](C)[C@@H]1OC1OC(CO)C(OC2OC(CO)C(O)C(O)C2O)C(O)C1O (some centres undefined) | 1.23 µM (active) | 1.1 µM (active) | – | –
38 | CCN1CCN(C(=O)N[C@@H](C(=O)N[C@@H]2C(=O)N3[C@@H]2SC(C)(C)[C@@H]3C(=O)O)c2ccccc2)C(=O)C1=O | inactive | inactive | – | –
39 | C=C(C)[C@@H]1CC[C@]2(C)CC[C@]3(C)[C@H](CC[C@@H]4[C@@]5(C)CC[C@@H](O)C(C)(C)[C@@H]5CC[C@]43C)[C@@H]12 | inactive | inactive | – | –
40 | CC1(C)CC[C@]2(C(=O)O[C@@H]3O[C@H](CO)[C@@H](O)[C@H](O)[C@H]3O)CC[C@]3(C)C(=CCC4[C@@]5(C)CC[C@H](O[C@@H]6O[C@H](C(=O)O)[C@@H](O)[C@H](O[C@@H]7O[C@H](CO)[C@H](O)[C@H](O)[C@H]7O)[C@H]6O)C(C)(C)C5CC[C@]43C)C2C1 (some centres undefined) | – | – | 81.1% [at 9.25 µM] | 106% [at 9.25 µM]
41 | O=C(Nc1ccn[nH]1)c1c(F)cccc1F | inactive | inactive | – | –
42 | CC(=O)CC(=O)Nc1ccc(Cl)c(C(F)(F)F)c1 | 9.2 µM (active) | 14.6 µM (active) | – | –
43 | Oc1ccc(Nc2nc(-c3ccc(Cl)cc3)cs2)cc1 | 5.8 µM (active) | 2.06 µM (active) | – | –
44 | CC(O)C1NC(=O)C2CCCN2C1=O (centres undefined) | inactive | inactive | – | –
45 | COC(=O)C[C@H]1C(C)(C)[C@H](OC(=O)C(C)C)[C@@]2(O)C(=O)[C@]1(C)C1CC[C@]3(C)C(CC(=O)O[C@H]3c3ccoc3)[C@]13O[C@@H]32 (some centres undefined) | inactive | inactive | – | –
46 | CC(C)=CCC(O)[C@](C)(O)C1[C@H](O)C[C@@]2(C)C3CC=C4C(C[C@H](O)[C@@H](O[C@@H]5O[C@H](CO)[C@@H](O)[C@H](O)[C@H]5O)C4(C)C)[C@]3(C)C(=O)C[C@]12C (some centres undefined) | inactive | inactive | – | –
47 | COc1cc([C@@H]2Oc3c(OC)cc(CCCO)cc3[C@@H]2CO[C@@H]2O[C@H](CO)[C@@H](O)[C@H](O)[C@H]2O)ccc1O | inactive | inactive | – | –
